The text below walks through data of the OligoGym collection.
Also: reference of the scale not given here.

The target in one assay is GHDC. Briefly: pooled miR-30 sensor sort-seq; sequence = guide strand. The note with it: shRNA.
The sequence TCAGAGAACAGGTCTTCACCAA had a sensor-assay potency score (higher = more potent) of 0.187.

For the sequence TTATGTCTGTGCTCCTTCTGAG, the sensor-assay potency score (higher = more potent) is -0.0646.

Turning to TCCACTGTCTTCCTGCTGGGTC, the sensor-assay potency score (higher = more potent) is -1.07.

For the sequence TTCCTCTGACAGATTCCTCAGC, the sensor-assay potency score (higher = more potent) is -0.103.

As for TGCTGCTCTCCACACAGCCATG, the sensor-assay potency score (higher = more potent) is -2.06.

TAGCTCTTCACCATCAGTCTCC had a sensor-assay potency score (higher = more potent) of 0.0115.

Turning to TTTTCCTCTGACAGATTCCTCA, the sensor-assay potency score (higher = more potent) was -0.542.

For the sequence TCCAGCCTGCAGATGAACCTGA, the sensor-assay potency score (higher = more potent) is -0.985.

AGAAGTTCGACAGCCGTCCCAG: the sensor-assay potency score (higher = more potent) is -0.973.

In the case of TTGTAGGCACCAACCACTCGCA, the sensor-assay potency score (higher = more potent) is -0.926.

With ATTGTAGGCACCAACCACTCGC, the sensor-assay potency score (higher = more potent) turned out to be 0.0645.

Turning to CTGCTCTCCACTGTCTTCCTGC, the sensor-assay potency score (higher = more potent) is -1.58.

For another assay, the target named is GHRL. The description is as above. To be noted: shRNA.
Consider TCTTCGACTCCTTTCTCTGCTG, for which the sensor-assay potency score (higher = more potent) was -0.622.

As to TTCTCTGCTGGACTCTCTGGTG, the sensor-assay potency score (higher = more potent) was -0.904.

Consider TGCTTGACCTCCATCTTCCGGG, for which the sensor-assay potency score (higher = more potent) was -0.583.

Regarding TTGACCTCCATCTTCCGGGCGG, the sensor-assay potency score (higher = more potent) is -0.454.

With TTCTGCTTGACCTCCATCTTCC, the sensor-assay potency score (higher = more potent) was -0.0657.

Regarding TCTCTGCTGGACTCTCTGGTGT, the sensor-assay potency score (higher = more potent) was -0.98.

As to TGTCCTGAAGAAACTTCCCCAG, the sensor-assay potency score (higher = more potent) was -1.03.

TGAGCTTGTACAACAGTCGTGG returned a sensor-assay potency score (higher = more potent) of 0.776.

Sequence TTTCTCTGCTGGACTCTCTGGT had a sensor-assay potency score (higher = more potent) of 0.0983.

In turn, TTGATTCCAACATCAAAGGGGG had a sensor-assay potency score (higher = more potent) of 0.299.

Turning to TAGAGCTCGGGGCTGCAGCTTG, the sensor-assay potency score (higher = more potent) was -0.899.

As to TACTGAACCCCTGACAGCTTGA, the sensor-assay potency score (higher = more potent) is -0.592.

The target in a further assay is GHR. The assay is described as above. The note with it: shRNA.
As to TCATACTCCAGAACCATCCATC, the sensor-assay potency score (higher = more potent) is -0.368.

As for TTAGAAGTCTGTCTGTGTCTGA, the sensor-assay potency score (higher = more potent) was determined as 0.716.

As to TGAACTTGGATTGCTTAGCTGA, the sensor-assay potency score (higher = more potent) was 0.127.

Regarding TATGAATGGAGGTATAGTCTGG, the sensor-assay potency score (higher = more potent) came out at 0.0222.

For TTTCTGAATATCTGCATTGCGT, the sensor-assay potency score (higher = more potent) is -0.999.

As to TTAGCTTGATACAATAAGGTAT, the sensor-assay potency score (higher = more potent) was 0.218.

As for TAGCTCAATAAATTCAACCCAA, the sensor-assay potency score (higher = more potent) was -0.0787.

As to TTCTGGTATAGAACAGCTGTAT, the sensor-assay potency score (higher = more potent) is -1.1.

TTCATCAACAGAGAAACACTTT registered a sensor-assay potency score (higher = more potent) of 0.81.

For the sequence TAGAAGTCTGTCTGTGTCTGAT, the sensor-assay potency score (higher = more potent) is -0.00194.

In the case of TAATCTTTGGAACTGGAACTGG, the sensor-assay potency score (higher = more potent) was -0.523.

The target of another assay is GHSR. The description is as above. The note with it: shRNA.
As to ATCTGAGCAATCTCCAAGGAGC, the sensor-assay potency score (higher = more potent) was -1.45.

On to TGGAAAATAAATATCGCCCTAC, for which the sensor-assay potency score (higher = more potent) was -0.395.

For AAGTCTGAACACTGCCACCCGG, the sensor-assay potency score (higher = more potent) is -1.26.
